What all share (assay): DAPPL (digital affinity profiling via proximity ligation, sequencing); 10 mM Tris-HCl pH 7.5, 50 mM NaCl, 1 mM DTT, 4% glycerol, room temperature, 30 min; GST-TFs on glutathione beads, 16-mer random dsDNA library, 0.1% formaldehyde crosslink after washing; high values mean tight binding
What all share (details): protein: recombinant; tags: N-terminal GST; dsDNA, one strand shown

The target in experiment [1] is T1, ERF (Homo sapiens, UniProt P50548 1-548).
T1 sequence: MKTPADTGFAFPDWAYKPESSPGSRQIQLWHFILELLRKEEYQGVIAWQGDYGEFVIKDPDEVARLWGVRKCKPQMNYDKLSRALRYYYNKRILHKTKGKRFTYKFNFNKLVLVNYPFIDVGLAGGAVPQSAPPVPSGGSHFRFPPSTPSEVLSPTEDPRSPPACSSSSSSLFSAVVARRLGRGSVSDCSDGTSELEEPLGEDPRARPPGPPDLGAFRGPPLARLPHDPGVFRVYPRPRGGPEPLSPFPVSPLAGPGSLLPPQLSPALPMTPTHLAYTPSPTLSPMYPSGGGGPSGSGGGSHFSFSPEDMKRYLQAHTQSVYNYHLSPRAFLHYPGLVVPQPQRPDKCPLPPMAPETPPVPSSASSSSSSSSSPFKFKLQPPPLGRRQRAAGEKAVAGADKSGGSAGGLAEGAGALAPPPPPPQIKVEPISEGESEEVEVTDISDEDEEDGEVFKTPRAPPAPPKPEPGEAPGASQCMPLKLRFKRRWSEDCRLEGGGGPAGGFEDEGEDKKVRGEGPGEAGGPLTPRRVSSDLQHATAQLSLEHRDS
The procedure, abridged:
(§1)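 Binding signal is each hexamer's read frequency for a factor divided by its frequency in the tag-only sample. The factors were GST-fused human transcription factors from yeast, captured on glutathione beads, DNA-barcoded and pooled with that sample. Pools were incubated with 200 nmole of a random double-stranded 16-mer DNA library in Tris/NaCl/DTT/glycerol buffer at room temperature for 30 min, then washed, crosslinked with 0.1% formaldehyde, proximity-ligated with BsaI/T4 ligase (1 h, 37 °C), PCR-amplified and sequenced on an Illumina NextSeq500.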

The target of experiment [2] is T2, ETV3L (Homo sapiens, UniProt Q6ZN32 1-361).
T2 sequence: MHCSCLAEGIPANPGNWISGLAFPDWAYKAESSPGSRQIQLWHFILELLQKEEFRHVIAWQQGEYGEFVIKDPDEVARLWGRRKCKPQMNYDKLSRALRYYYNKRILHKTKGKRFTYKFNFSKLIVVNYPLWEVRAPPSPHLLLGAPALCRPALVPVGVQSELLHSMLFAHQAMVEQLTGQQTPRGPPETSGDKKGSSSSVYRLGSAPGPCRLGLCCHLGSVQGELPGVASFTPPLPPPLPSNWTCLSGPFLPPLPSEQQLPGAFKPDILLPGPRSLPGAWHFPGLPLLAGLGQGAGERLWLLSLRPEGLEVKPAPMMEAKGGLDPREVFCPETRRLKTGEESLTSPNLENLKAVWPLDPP
The procedure, abridged:
as §1

Experiment [3] addresses T3, ETS2 (Homo sapiens, UniProt P15036 1-469).
T3 sequence: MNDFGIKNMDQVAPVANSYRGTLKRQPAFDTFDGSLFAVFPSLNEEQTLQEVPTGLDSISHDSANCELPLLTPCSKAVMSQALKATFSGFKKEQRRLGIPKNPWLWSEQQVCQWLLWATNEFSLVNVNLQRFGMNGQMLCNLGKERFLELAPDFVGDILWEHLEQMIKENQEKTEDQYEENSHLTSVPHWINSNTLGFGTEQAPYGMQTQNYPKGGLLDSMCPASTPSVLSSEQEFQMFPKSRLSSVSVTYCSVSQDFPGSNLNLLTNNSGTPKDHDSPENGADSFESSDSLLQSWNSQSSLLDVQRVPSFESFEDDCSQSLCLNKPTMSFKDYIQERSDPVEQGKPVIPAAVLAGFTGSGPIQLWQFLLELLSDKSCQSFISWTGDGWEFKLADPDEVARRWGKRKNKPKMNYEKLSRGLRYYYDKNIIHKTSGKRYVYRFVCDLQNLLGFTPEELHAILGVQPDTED
The procedure, abridged: as §1

The target of experiment [4] is T4, SPDEF (Homo sapiens, UniProt O95238 1-335).
T4 sequence: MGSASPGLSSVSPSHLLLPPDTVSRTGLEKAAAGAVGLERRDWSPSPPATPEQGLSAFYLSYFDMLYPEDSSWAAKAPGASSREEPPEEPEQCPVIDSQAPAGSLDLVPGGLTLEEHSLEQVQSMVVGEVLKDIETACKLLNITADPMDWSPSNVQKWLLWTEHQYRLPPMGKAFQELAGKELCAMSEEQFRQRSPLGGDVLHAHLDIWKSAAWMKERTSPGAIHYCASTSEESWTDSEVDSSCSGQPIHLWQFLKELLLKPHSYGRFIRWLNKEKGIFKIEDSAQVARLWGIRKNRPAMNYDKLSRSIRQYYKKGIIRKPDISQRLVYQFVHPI
The procedure, abridged: as §1

Experiment [5] deals with T5, ETV7 (Homo sapiens, UniProt Q9Y603 1-341).
T5 sequence: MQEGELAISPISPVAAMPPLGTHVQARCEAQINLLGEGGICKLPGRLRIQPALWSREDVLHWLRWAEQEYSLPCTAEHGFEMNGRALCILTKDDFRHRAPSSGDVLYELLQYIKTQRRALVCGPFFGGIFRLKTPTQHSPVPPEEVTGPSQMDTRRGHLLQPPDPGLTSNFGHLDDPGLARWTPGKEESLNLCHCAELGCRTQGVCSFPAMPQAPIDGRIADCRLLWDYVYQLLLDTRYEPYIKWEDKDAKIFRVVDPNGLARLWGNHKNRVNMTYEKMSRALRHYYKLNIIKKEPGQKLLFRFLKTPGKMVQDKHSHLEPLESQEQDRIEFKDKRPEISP
The procedure, abridged: as §1

The target of experiment [6] is T6, ELF5 (Homo sapiens, UniProt Q9UKW6-2 1-255).
T6 sequence: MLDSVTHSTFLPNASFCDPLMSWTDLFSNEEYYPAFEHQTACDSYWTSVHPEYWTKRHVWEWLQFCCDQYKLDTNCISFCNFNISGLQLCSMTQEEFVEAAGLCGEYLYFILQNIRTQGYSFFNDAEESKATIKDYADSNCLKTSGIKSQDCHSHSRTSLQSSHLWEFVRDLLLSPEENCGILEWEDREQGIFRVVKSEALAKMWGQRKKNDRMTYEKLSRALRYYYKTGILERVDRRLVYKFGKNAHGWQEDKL
The procedure, abridged:
as §1

The target in experiment [7] is T7, ETV3 (Homo sapiens, UniProt P41162-2 1-143).
T7 sequence: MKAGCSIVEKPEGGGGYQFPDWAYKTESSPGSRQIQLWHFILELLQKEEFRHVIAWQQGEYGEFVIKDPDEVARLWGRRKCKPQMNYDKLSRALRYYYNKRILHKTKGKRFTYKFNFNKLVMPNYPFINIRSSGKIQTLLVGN
The procedure, abridged:
as §1

For experiment [8], the target named is ETV6 (Homo sapiens, UniProt P41212 1-452). The procedure, abridged: as §1
Sequence of ETV6 (P41212 whole entry): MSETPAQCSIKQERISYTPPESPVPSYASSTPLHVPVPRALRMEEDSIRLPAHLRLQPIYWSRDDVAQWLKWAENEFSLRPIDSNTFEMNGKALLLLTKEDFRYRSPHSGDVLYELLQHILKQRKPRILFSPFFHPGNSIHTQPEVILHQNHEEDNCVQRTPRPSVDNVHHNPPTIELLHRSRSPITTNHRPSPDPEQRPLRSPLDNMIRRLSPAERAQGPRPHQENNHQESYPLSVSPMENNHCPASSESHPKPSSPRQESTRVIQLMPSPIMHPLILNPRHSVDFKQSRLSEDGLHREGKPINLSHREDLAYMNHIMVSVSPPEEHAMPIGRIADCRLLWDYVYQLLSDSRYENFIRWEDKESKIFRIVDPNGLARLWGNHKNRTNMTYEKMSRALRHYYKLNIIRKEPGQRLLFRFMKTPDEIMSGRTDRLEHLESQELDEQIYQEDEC

Turning to GCTTAT, the binding signal in experiment [1] was 1.31 fold enrichment (6-mer frequency, TF over GST control); in experiment [2], 1.23 fold enrichment (6-mer frequency, TF over GST control); in experiment [3], 1.36 fold enrichment (6-mer frequency, TF over GST control); in experiment [4], 1.43 fold enrichment (6-mer frequency, TF over GST control); in experiment [5], 1.43 fold enrichment (6-mer frequency, TF over GST control); in experiment [6], 1.15 fold enrichment (6-mer frequency, TF over GST control). In addition, the binding signal in experiment [7] is 1.2 fold enrichment (6-mer frequency, TF over GST control); in experiment [8] it was 1.23 fold enrichment (6-mer frequency, TF over GST control).

AACCAC: the binding signal is 1.18 fold enrichment (6-mer frequency, TF over GST control) in experiment [1]; 1.16 fold enrichment (6-mer frequency, TF over GST control) in experiment [2]; 1.14 fold enrichment (6-mer frequency, TF over GST control) in experiment [3]; 1.08 fold enrichment (6-mer frequency, TF over GST control) in experiment [4]; 1.03 fold enrichment (6-mer frequency, TF over GST control) in experiment [5]; 1.13 fold enrichment (6-mer frequency, TF over GST control) in experiment [6]. The binding signal in experiment [7] was 1.17 fold enrichment (6-mer frequency, TF over GST control); in experiment [8], 1.19 fold enrichment (6-mer frequency, TF over GST control).

AATCAG: the binding signal in experiment [1] was 1.05 fold enrichment (6-mer frequency, TF over GST control); in experiment [2] it was 1.15 fold enrichment (6-mer frequency, TF over GST control); in experiment [3], 1.08 fold enrichment (6-mer frequency, TF over GST control); in experiment [4], 1.01 fold enrichment (6-mer frequency, TF over GST control); in experiment [5] it was 1.12 fold enrichment (6-mer frequency, TF over GST control); in experiment [6], 1.04 fold enrichment (6-mer frequency, TF over GST control). Moreover, the binding signal in experiment [7] was 1.07 fold enrichment (6-mer frequency, TF over GST control); in experiment [8] it was 1.14 fold enrichment (6-mer frequency, TF over GST control).

Regarding TGTTCA, the binding signal in experiment [1] is 1.32 fold enrichment (6-mer frequency, TF over GST control); in experiment [2] it was 1.23 fold enrichment (6-mer frequency, TF over GST control); in experiment [3], 1.2 fold enrichment (6-mer frequency, TF over GST control); in experiment [4], 1.3 fold enrichment (6-mer frequency, TF over GST control); in experiment [5] it was 1.25 fold enrichment (6-mer frequency, TF over GST control); in experiment [6] it was 1.2 fold enrichment (6-mer frequency, TF over GST control). Also, the binding signal in experiment [7] was 1.25 fold enrichment (6-mer frequency, TF over GST control); in experiment [8] it was 1.14 fold enrichment (6-mer frequency, TF over GST control).

For TACATC, the binding signal was 1.63 fold enrichment (6-mer frequency, TF over GST control) in experiment [1]; 1.55 fold enrichment (6-mer frequency, TF over GST control) in experiment [2]; 1.66 fold enrichment (6-mer frequency, TF over GST control) in experiment [3]; 2.97 fold enrichment (6-mer frequency, TF over GST control) in experiment [4]; 1.59 fold enrichment (6-mer frequency, TF over GST control) in experiment [5]; 1.81 fold enrichment (6-mer frequency, TF over GST control) in experiment [6]. Besides, the binding signal in experiment [7] was 1.68 fold enrichment (6-mer frequency, TF over GST control); in experiment [8] it was 1.57 fold enrichment (6-mer frequency, TF over GST control).

Take CGCCGC: the binding signal in experiment [1] was 1.2 fold enrichment (6-mer frequency, TF over GST control); in experiment [2], 1.18 fold enrichment (6-mer frequency, TF over GST control); in experiment [3], 1.2 fold enrichment (6-mer frequency, TF over GST control); in experiment [4], 1.08 fold enrichment (6-mer frequency, TF over GST control); in experiment [5] it was 1.11 fold enrichment (6-mer frequency, TF over GST control); in experiment [6], 1.08 fold enrichment (6-mer frequency, TF over GST control). The binding signal was 1.09 fold enrichment (6-mer frequency, TF over GST control) in experiment [7] and 1.21 fold enrichment (6-mer frequency, TF over GST control) in experiment [8].

As to GTCCCT, the binding signal in experiment [1] is 1.22 fold enrichment (6-mer frequency, TF over GST control); in experiment [2] it was 1.16 fold enrichment (6-mer frequency, TF over GST control); in experiment [3], 1.31 fold enrichment (6-mer frequency, TF over GST control); in experiment [4], 1.37 fold enrichment (6-mer frequency, TF over GST control); in experiment [5], 1.22 fold enrichment (6-mer frequency, TF over GST control); in experiment [6], 1.23 fold enrichment (6-mer frequency, TF over GST control). The binding signal in experiment [7] is 1.26 fold enrichment (6-mer frequency, TF over GST control); in experiment [8], 1.21 fold enrichment (6-mer frequency, TF over GST control).

With TATGGT, the binding signal in experiment [1] is 1.18 fold enrichment (6-mer frequency, TF over GST control); in experiment [2] it was 1.24 fold enrichment (6-mer frequency, TF over GST control); in experiment [3] it was 1.33 fold enrichment (6-mer frequency, TF over GST control); in experiment [4], 1.35 fold enrichment (6-mer frequency, TF over GST control); in experiment [5], 1.21 fold enrichment (6-mer frequency, TF over GST control); in experiment [6], 1.24 fold enrichment (6-mer frequency, TF over GST control). Besides, the binding signal in experiment [7] is 1.34 fold enrichment (6-mer frequency, TF over GST control); in experiment [8], 1.24 fold enrichment (6-mer frequency, TF over GST control).

Regarding AGGAAA, the binding signal is 1.34 fold enrichment (6-mer frequency, TF over GST control) in experiment [1]; 1.37 fold enrichment (6-mer frequency, TF over GST control) in experiment [2]; 1.48 fold enrichment (6-mer frequency, TF over GST control) in experiment [3]; 1.31 fold enrichment (6-mer frequency, TF over GST control) in experiment [4]; 1.46 fold enrichment (6-mer frequency, TF over GST control) in experiment [5]; 2.19 fold enrichment (6-mer frequency, TF over GST control) in experiment [6]. The binding signal in experiment [7] was 1.52 fold enrichment (6-mer frequency, TF over GST control); in experiment [8], 1.75 fold enrichment (6-mer frequency, TF over GST control).

Take TTACTG: the binding signal in experiment [1] is 1.2 fold enrichment (6-mer frequency, TF over GST control); in experiment [2], 1.04 fold enrichment (6-mer frequency, TF over GST control); in experiment [3] it was 1.09 fold enrichment (6-mer frequency, TF over GST control); in experiment [4], 1.07 fold enrichment (6-mer frequency, TF over GST control); in experiment [5], 1.14 fold enrichment (6-mer frequency, TF over GST control); in experiment [6], 1.02 fold enrichment (6-mer frequency, TF over GST control). Also, the binding signal in experiment [7] was 1.21 fold enrichment (6-mer frequency, TF over GST control); in experiment [8], 1.17 fold enrichment (6-mer frequency, TF over GST control).

ATCTAC: the binding signal in experiment [1] is 1.44 fold enrichment (6-mer frequency, TF over GST control); in experiment [2] it was 1.36 fold enrichment (6-mer frequency, TF over GST control); in experiment [3] it was 1.32 fold enrichment (6-mer frequency, TF over GST control); in experiment [4] it was 1.24 fold enrichment (6-mer frequency, TF over GST control); in experiment [5], 1.21 fold enrichment (6-mer frequency, TF over GST control); in experiment [6], 1.3 fold enrichment (6-mer frequency, TF over GST control). The binding signal is 1.2 fold enrichment (6-mer frequency, TF over GST control) in experiment [7] and 1.29 fold enrichment (6-mer frequency, TF over GST control) in experiment [8].

(Values after publication PMC7862700, “An all-to-all approach to the identification of sequence-specific readers for epigenetic DNA modifications on cytosine”.)
